For 18 compounds, Potency and activation results are on record in PubChem BioAssay (Tox21).

Assay [1] can be described thus: qHTS assay to identify small molecule agonists of the RXR signaling pathway - cell viability counter screen (AID 1159529).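 Further: HEK 293T cells carrying an RXR-alpha UAS beta-lactamase reporter; nearly all actives have a fitted effect of over 50% in size.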 Put shortly:
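In this parallel viability measure, GeneBLAzer RXR-alpha HEK 293T cells (2% charcoal-stripped FBS) were given a 5 hr preincubation, treated with compounds 16 hr at 37 C, and read by CellTiter-Glo luminescence.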
On the technique in general: Quantitative high-throughput screening tests each substance at several concentrations.

Assay [2] can be described thus: qHTS assay to identify small molecule antagonists of the retinoid acid receptor (RAR) signaling pathway - cell viability counter screen (AID 1159551). Further: nearly all actives have a fitted effect of over 35% in size. Put shortly: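 Luminescent ATP quantitation (CellTiter-Glo) gave cell viability in C3RL4 cells exposed to test chemicals for 6 h at 37 C alongside 1 uM final retinol.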
The nature of assay [3]: qHTS assay to identify small molecule antagonists of the retinoic acid receptor (RAR) signaling pathway (AID 1159552; further: nearly all actives have a fitted effect of over 50% in size). Put shortly:
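C3RL4 RARE-luc cells, overnight plating; retinol 1 uM final added right after compound; 6 hr 37 C; luciferase read at 30 min RT.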

Assay [4] in a line: qHTS assay to identify small molecule agonists of the retinoic acid receptor (RAR) signaling pathway (AID 1159553). The note with it: C3RL4 RARE luciferase reporter, agonist, 6 h. The method in brief:
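Luminescence from a RARE-driven luciferase reporter in C3RL4 cells served as the read-out, measured after 30 min with detection reagent at room temperature. Compounds in DMSO were applied for 6 hr at 37 C following overnight seeding.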

Assay [5] is described as follows: qHTS assay to identify small molecule antagonists of the estrogen related receptor (ERR) signaling pathway from Tox21 library - cell viability counter screen (AID 1224834). Further: nearly all actives have a fitted effect of over 30% in size. The method in brief: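 Fluorescence from CellTiter-Fluor gives the viability read-out, taken 30 min after reagent addition. Before that, ERR cells seeded 6 h earlier were incubated with compounds for 17.5 h at 37 C.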

Assay [6] deals with Luciferin 4-monooxygenase (Photinus pyralis) (UniProt P08659). Nature of the assay: qHTS assay to identify small molecule inhibitors of firefly luciferase (AID 1224835). Further: nearly all actives have a fitted effect of over 25% in size. Further: potency means the concentration at half of the fitted maximal effect. Put shortly:
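Quantitative HTS format; KM concentrations of both substrates. Purified P. pyralis FLuc activity quantified from luminescence images.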

Assay [7] in a line: qHTS assay to identify small molecule agonists of the constitutive androstane receptor (CAR) signaling pathway - cell viability counter screen (AID 1224836). Further: nearly all actives have a fitted effect of over 45% in size. Put shortly: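 Using CellTiter-Fluor, viability of HepG2 cells harbouring hCAR and CYP2B6-2.2kb was measured following 23 h incubation with a 15-concentration compound series plus PK11195 (0.75 uM final).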
The nature of assay [8]: qHTS assay to identify small molecule antagonists of the constitutive androstane receptor (CAR) signaling pathway - cell viability counter screen (AID 1224837). Further: nearly all actives have a fitted effect of over 45% in size. The method in brief: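 HepG2-CYP2B6-hCAR cells, 2500/well, 4 hr pre-incubation; compound titration, 15 conc.; CITCO 50 nM final; 23 hr, 37 C/5% CO2; CellTiter-Fluor, fluorescence intensity.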
Assay [9] addresses Nuclear receptor subfamily 1 group I member 3 (Homo sapiens) (UniProt Q14994). Description: qHTS assay to identify small molecule antagonists of the constitutive androstane receptor (CAR) signaling pathway (AID 1224838).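 Further: HepG2 cells stably expressing hCAR with CYP2B6 luciferase reporter stimulated by CITCO; nearly all actives have a fitted effect of over 40% in size.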 The method in brief:
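HepG2-CYP2B6-hCAR cells; 4 h pre-incubation; cpd (15 conc) + CITCO 50 nM final; 24 h, 37 C/5% CO2; ONE-Glo, luminescence.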

A short description of assay [10]: qHTS assay to identify small molecule antagonists of the estrogen related receptor signaling pathway with the pleiotropic PPARgamma coactivator (PGC) from Tox21 10K library - cell viability counter screen (AID 1224840; active means well fitted cell-killing curve with a large enough effect in the repeat runs, not every such curve was filed as active; further: nearly all actives have a fitted effect of over 40% in size). The method in brief:
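PGC/ERR cells, 2,000/well; 6 h pre-incubation 37 C/5% CO2; cpd in DMSO via pin tool; 17.5 h 37 C; CellTiter-Fluor, 30 min; fluorescence.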

The target of assay [11] is Nuclear receptor subfamily 1 group I member 3 (Homo sapiens) (UniProt Q14994). Description: qHTS assay to identify small molecule agonists of the constitutive androstane receptor (CAR) signaling pathway (AID 1224839).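 Further: HepG2 cells stably carrying human CAR and a CYP2B6 luciferase reporter; nearly all actives have a fitted effect of over 15% in size.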 Put shortly: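 Double-stable HepG2 cells (hCAR, CYP2B6-2.2kb) seeded 4 h before compound addition. Exposure 24 h with 0.75 uM PK11195 final. Luciferase detected by ONE-Glo.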

Assay [12] concerns the target Thyrotropin receptor (Homo sapiens) (UniProt P16473). Nature of the assay: qHTS assay to identify small molecule agonists of the thyroid stimulating hormone receptor (TSHR) signaling pathway (AID 1224843; calls by dose curve; further: nearly all actives have a fitted effect of over 45% in size). The method in brief:
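TSHR-expressing HEK293 cells (800 per well) were exposed to compounds for 30 min at room temperature. cAMP was then detected by HTRF competition with cAMP-d2 and anti-cAMP cryptate, read after 1 h at room temperature. Fifteen concentrations, triplicate.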

Assay [13] in a line: qHTS assay to identify small molecule antagonists of the estrogen related receptor signaling pathway with the pleiotropic PPARgamma coactivator (PGC) from Tox21 10K library (AID 1224841; call rule not given here; further: actives are mostly falling curves and most rising ones were filed inactive; nearly all actives have a fitted effect of over 50% in size). The method in brief:
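PGC/ERR cell line, 2,000 cells/well; 6 h pre-incubation 37 C/5% CO2; compounds (DMSO) pinned in; 18 h, 37 C; One-Glo, 30 min RT; luminescence.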

The nature of assay [14]: qHTS assay to identify small molecule agonists of the estrogen related receptor signaling pathway with the pleiotropic PPARgamma coactivator (PGC) from Tox21 10K library (AID 1224842). Further: nearly all actives have a fitted effect of over 15% in size. The method in brief: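 PGC/ERR reporter cells (NTP line) were seeded 2,000 per well, rested 6 h at 37 C/5% CO2, then pin-dosed with compounds in DMSO for 18 h at 37 C; luciferase read by One-Glo luminescence after 30 min at room temperature.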

[15] abbreviates: activation: at 73.3 µM (top of the series) unless noted.

Results filed as inconclusive are left out. Where a structure was tested more than once in an assay, its records may differ in their call. Values without a mark were called inactive. The source made the active and inactive calls. Unless noted, the call rests on the fitted dose curve; in most records, active means well fitted curve in the direction sought with a large enough effect in the repeat runs; inconclusive means weak or mixed curves; inactive means no such curve, though single readings can be large; an effect the other way counts as inactive or inconclusive.
On the % scale 0 is the no-effect control and ±100 the full control effect.

Sequence of Nuclear receptor subfamily 1 group I member 3 (Homo sapiens) (Q14994 whole entry, looked up): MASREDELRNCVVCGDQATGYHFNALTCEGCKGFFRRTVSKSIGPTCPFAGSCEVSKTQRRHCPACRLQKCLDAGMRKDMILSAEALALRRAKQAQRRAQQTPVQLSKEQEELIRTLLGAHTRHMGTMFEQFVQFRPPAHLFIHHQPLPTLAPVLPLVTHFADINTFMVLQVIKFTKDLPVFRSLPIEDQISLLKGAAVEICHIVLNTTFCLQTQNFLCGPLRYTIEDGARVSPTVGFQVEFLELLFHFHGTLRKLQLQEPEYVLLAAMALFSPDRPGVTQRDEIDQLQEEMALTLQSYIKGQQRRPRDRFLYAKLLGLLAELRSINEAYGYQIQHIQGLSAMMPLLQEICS
Sequence of Luciferin 4-monooxygenase (Photinus pyralis) (P08659 whole entry, looked up): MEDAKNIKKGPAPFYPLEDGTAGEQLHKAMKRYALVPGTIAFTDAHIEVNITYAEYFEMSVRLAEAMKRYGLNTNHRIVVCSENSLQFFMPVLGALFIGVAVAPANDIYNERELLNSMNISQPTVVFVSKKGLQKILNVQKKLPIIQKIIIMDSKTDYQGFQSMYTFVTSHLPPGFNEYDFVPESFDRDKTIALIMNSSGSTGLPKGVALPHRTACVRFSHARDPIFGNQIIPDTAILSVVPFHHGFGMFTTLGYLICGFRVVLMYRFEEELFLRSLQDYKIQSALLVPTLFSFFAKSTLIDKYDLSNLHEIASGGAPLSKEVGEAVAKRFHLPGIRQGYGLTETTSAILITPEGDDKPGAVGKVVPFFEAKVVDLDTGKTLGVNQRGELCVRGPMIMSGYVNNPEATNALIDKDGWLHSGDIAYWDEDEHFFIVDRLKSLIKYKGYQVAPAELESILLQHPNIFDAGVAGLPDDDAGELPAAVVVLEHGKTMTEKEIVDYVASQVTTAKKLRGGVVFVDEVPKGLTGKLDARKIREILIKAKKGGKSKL
Sequence of Thyrotropin receptor (Homo sapiens) (P16473 whole entry, looked up): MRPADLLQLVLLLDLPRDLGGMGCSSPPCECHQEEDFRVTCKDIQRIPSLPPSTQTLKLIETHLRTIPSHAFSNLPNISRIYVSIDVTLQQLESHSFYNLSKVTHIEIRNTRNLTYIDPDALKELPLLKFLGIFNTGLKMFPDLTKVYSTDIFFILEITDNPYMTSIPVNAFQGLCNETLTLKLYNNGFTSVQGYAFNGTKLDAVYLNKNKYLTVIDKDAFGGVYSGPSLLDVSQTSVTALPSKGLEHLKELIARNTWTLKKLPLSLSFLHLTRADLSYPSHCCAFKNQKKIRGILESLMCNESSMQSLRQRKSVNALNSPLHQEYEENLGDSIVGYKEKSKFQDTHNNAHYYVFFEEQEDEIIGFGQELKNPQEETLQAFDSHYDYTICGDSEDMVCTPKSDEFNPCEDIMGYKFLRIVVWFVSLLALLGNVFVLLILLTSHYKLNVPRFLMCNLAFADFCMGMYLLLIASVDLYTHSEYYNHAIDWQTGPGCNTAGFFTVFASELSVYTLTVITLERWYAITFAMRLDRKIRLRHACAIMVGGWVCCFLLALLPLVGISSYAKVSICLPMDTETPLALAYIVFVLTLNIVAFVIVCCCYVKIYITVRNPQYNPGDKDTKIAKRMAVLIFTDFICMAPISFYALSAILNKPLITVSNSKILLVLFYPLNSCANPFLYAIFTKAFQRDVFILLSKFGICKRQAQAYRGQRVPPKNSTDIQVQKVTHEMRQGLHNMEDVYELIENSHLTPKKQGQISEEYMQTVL

In the case of `C1COCCN1`, the Potency entry in [1], in assay [2], in [3], in assay [4] (setting [15]), in [5] and in [6] was “inactive” each time. Further, the Potency entry in assay [7], in assay [8], in [9] and in assay [10] was “inactive” throughout.

In the case of `COC(=O)CC(=O)OC`, the Potency result in [1], in [2], in assay [3], in [4] (setting [15]), in assay [5] and in assay [6] was “inactive” in each case. Moreover, the Potency entry in assay [7], in [9], in assay [11], in assay [10] and in assay [12] was “inactive” in each case.

Regarding `CCCCCCCCCCCCCO`, the Potency result in assay [1], in assay [2], in assay [3], in assay [4] (setting [15]), in [5] and in assay [7] was “inactive” each time. The Potency entry in [8], in [9], in [11], in assay [10], in assay [13] and in assay [14] was “inactive” each time. Moreover, the Potency in assay [6] is 82.5 µM (active).

Take `CC(C)(C)c1cccc(C(C)(C)C)c1O`: the Potency result in [1], in [2], in assay [3], in assay [4] (setting [15]), in [6] and in assay [7] was “inactive” throughout. Also, the Potency entry in assay [8], in assay [9], in [11], in assay [10] and in assay [12] was “inactive” throughout.

Regarding `COCCOCCOCCO`, the Potency result in assay [1], in [2], in assay [3], in assay [4] (setting [15]), in assay [6] and in [7] was “inactive” in each case. The Potency result in [8], in [9], in assay [11], in assay [10], in [13] and in assay [14] was “inactive” throughout. The Potency entry in [12] is “inactive”.

As to `CC1(C)O[C@@H]2C[C@H]3[C@@H]4C[C@H](F)C5=CC(=O)C=C[C@]5(C)[C@@]4(F)[C@@H](O)C[C@]3(C)[C@]2(C(=O)CO)O1`, the Potency result in [1], in assay [2], in [3], in assay [4] (setting [15]), in assay [5] and in [6] was “inactive” throughout. Moreover, the Potency entry in assay [7], in assay [10] and in assay [12] was “inactive” in each case.

For the compound `CC[C@]12CCCN3CCc4c(n(c5ccccc45)[C@@](O)(C(=O)OC)C1)[C@@H]32`, the Potency entry in assay [1], in [2], in [3], in assay [4] (setting [15]), in [5] and in assay [6] was “inactive” throughout. Moreover, the Potency result in assay [7], in assay [8], in assay [10], in assay [13] and in assay [14] was “inactive” in each case.

On to `Cc1cccc(Nc2ccccc2C(=O)O)c1C`, for which the Potency result in assay [1], in [2], in assay [3], in assay [4] (setting [15]), in assay [5] and in [7] was “inactive” in each case. Besides, the Potency result in assay [8], in assay [9], in [11] and in [10] was “inactive” each time. The Potency in assay [6] is 79.6 µM (active).

As for `CCCCCCCC/C=C\CCCCCCCC(=O)O`, the Potency entry in assay [1], in [2], in [3], in assay [4] (setting [15]), in assay [5] and in assay [7] was “inactive” in each case. For the same compound, the Potency entry in [8] and in assay [10] was “inactive” in each case. The Potency in [6] is 71.4 µM (active).

Consider `O=C(O)c1ccc(O)cc1`, for which the Potency result in [1], in [2], in assay [3], in [4] (setting [15]), in [5] and in assay [6] was “inactive” each time. The Potency result in assay [7], in assay [9], in assay [10], in assay [13] and in [14] was “inactive” in each case.

As to `O=C(O)CCCC(=O)O`, the Potency entry in assay [1], in assay [2], in [3], in assay [4] (setting [15]), in [5] and in assay [6] was “inactive” each time. Further, the Potency entry in [7], in assay [9], in assay [11] and in assay [10] was “inactive” each time.

Take `OCCNCCO`: the Potency result in assay [1], in assay [2], in [3], in assay [4] (setting [15]), in assay [5] and in [6] was “inactive” in each case. Besides, the Potency entry in [7], in assay [8], in assay [10], in [13] and in [14] was “inactive” in each case.

With `Cc1ccc(C(C)(C)C)cc1`, the Potency result in assay [1], in assay [2], in [3], in assay [5], in assay [6] and in assay [7] was “inactive” in each case. The Potency result in assay [8], in assay [9] and in assay [10] was “inactive” in each case. Further, the activation in assay [4] (setting [15]) was 0.0823% [at 94.8 µM] (active); in assay [4] (at 73.3 µM (top of the series)), -0.68%.

For `CCCCCCCCCCCCO`, the Potency result in assay [1], in [2], in assay [3], in assay [4] (setting [15]), in [5] and in [7] was “inactive” each time. In addition, the Potency entry in [8], in assay [9], in assay [10] and in assay [12] was “inactive” each time. The Potency in assay [6] is 31.3 µM (active).

Consider `FC(F)(F)C(Cl)Br` (stereo not given), for which the Potency entry in [1], in [2], in [3], in assay [4] (setting [15]), in assay [5] and in assay [6] was “inactive” in each case. Besides, the Potency entry in assay [7], in assay [8], in assay [10], in [13] and in [14] was “inactive” in each case.

For `CCOC(=O)C(C)Oc1ccc(Oc2cnc3cc(Cl)ccc3n2)cc1` (stereo not given), the Potency result in assay [1], in assay [2], in assay [3], in assay [4] (setting [15]), in [6] and in assay [7] was “inactive” each time. For the same compound, the Potency entry in [8], in assay [9], in assay [11] and in [10] was “inactive” throughout.

Regarding `CCCOCCO`, the Potency entry in assay [1], in [2], in assay [3], in [4] (setting [15]), in assay [6] and in [7] was “inactive” in each case. The Potency result in assay [8], in assay [9], in assay [11] and in [10] was “inactive” in each case.

Consider `CCO[Si](CCCNC(N)=O)(OCC)OCC`, for which the Potency entry in assay [1], in [2], in assay [3], in assay [4] (setting [15]), in assay [6] and in assay [7] was “inactive” each time. For the same compound, the Potency result in assay [8], in assay [9], in [11], in [10], in [13] and in assay [14] was “inactive” each time.
